ATXN viability – reduces viability in counter-screen for ATXN expression inhibitors; Potency, µM (series often up to 56.7 µM), hits mostly cytotoxic; 400,000 tested, 0.49% active; AID 651635; S2 cells (HEK-293 line with an ATXN2-luciferase reporter) viability, CellTiter-Fluor protease fluorescence, 24 h; also: nearly all actives have a fitted effect of over 40% in size
Nrf2 block – inhibitors of Nrf2 signaling; 360,000 tested, 2.1% active; AID 504444; Potency, µM (doses to about 46 µM), without a hit: top-dose activity change, negative = inhibition, actives largely listed as inhibitors; A549 ARE-Fluc reporter, luciferase luminescence, 18-24 h; also: % is scaled to controls: 0 for no effect and ±100 for the full control effect; nearly all actives have a fitted effect of over 60% in size
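A549 ARE_Fluc cells, 5000/well, 5% FBS OPTI-MEM; compounds in dose-response, 18-24 h at 37 °C/5% CO2; CellTiter-Fluor viability read (Ex 405/Em 525), then BugLite luciferase luminescence = Nrf2 activity.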
A549 tox – kills or reduces viability of A549 cells in Nrf2 counter-screen; A549 ARE-Fluc cells, CellTiter-Fluor viability, 18-24 h; Potency, µM (doses to about 46 µM), without a hit: top-dose activity change, negative = cytotoxicity, most hits filed as inhibitors; 390,000 tested, 0.16% active; also: % is scaled to controls: 0 for no effect and ±100 for the full control effect
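Cytotoxicity counterscreen: CellTiter-Fluor fluorescence was measured in A549 ARE_Fluc cells after 18-24 h of compound exposure in a concentration series. The subsequent BugLite luminescent read reports ARE-luciferase activity.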
TGFb SMAD3 inh – TGF-b pathway inhibition. Potency, µM (top dose mostly 46.1 µM), for the others: at the top dose activity, negative = inhibition, actives largely listed as inhibitors. HepG2 CAGA-GFP TGF-b/SMAD3 reporter, GFP fluorescence, 18 h; TGF-beta stimulated, 500 pg/mL final. 410,000 tested, 1.2% active; also: % is scaled to controls: 0 for no effect and ±100 for the full control effect; nearly all actives have a fitted effect of over 65% in size
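GFP signal (ex488/em500-530) from TGF-beta-stimulated HEPG2 CAGA-GFP cells, 500 pg/mL final, 18 h at 37 degrees C in DMEM plus 1% FBS, normalized to unstimulated and DMSO-stimulated controls.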
ATXN2 expr inh – inhibitors of ATXN2 expression. HEK-293 ATXN2-luciferase reporter, luminescence, 24 h. Potency, µM (doses to about 57 µM), for inactives: at the top dose activity change, negative = inhibition, most hits filed as inhibitors. 360,000 tested, 0.72% active. AID 1745845; also: % is scaled to controls: 0 for no effect and ±100 for the full control effect; nearly all actives have a fitted effect of over 55% in size
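ATXN2-luciferase reporter cells (luciferase flanked by upstream and downstream ATXN2 gene portions) were treated 24 h at 37 °C with compounds at up to 57 uM. SteadyGlo luminescence gave expression; GF-AFC fluorescence gave viability.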
HepG2 tox – kills HepG2 cells in TGF-b inhibitor counter-screen | HepG2 CAGA-GFP viability, ATP luminescence, 18 h | Potency, µM (highest dose often 46.1 µM), for the others: top-dose activity change, negative = cytotoxicity, most hits filed as cytotoxic | 410,000 tested, 0.76% active | AID 588856
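HepG2 CAGA-GFP cells (1000/well, DMEM with 1% FBS) received compound, then TGF-beta at 500 pg/mL final, and were incubated 18 hours at 37 degrees C. Viability was read by CellTiter-Glo luminescence. Media-only wells were set as complete cell-killing and DMSO as no toxicity.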
* = called active by the depositor; i = inactive; ? = inconclusive; . = no result given. This is a sample that favours compounds with a hit; in the whole collection about 3.8% have one here. Calls follow the shape of the dose curve; as a rule, active = well fitted curve in the direction sought with a large enough effect; inconclusive = small, poorly fitted or top-dose-only effect, or another doubt; inactive = no such curve, though single readings can be large; an effect the other way counts as inactive or inconclusive. Potency is read from the fitted curve at half-maximal effect.

SMILES	ATXN viability	Nrf2 block	A549 tox	TGFb SMAD3 inh	ATXN2 expr inh	HepG2 tox
CCC(CC)c1nnc(NC(=O)c2cccc(S(=O)(=O)N3CCc4ccccc43)c2)s1	i	21µM*	-3%	?	-2%	-25%
Cc1ccc(S(=O)(=O)N2[C@@H](c3ccccc3)C(C(=O)O)=CC[C@H]2c2ccc(C(C)C)cc2)cc1	i	-12%	-14%	16µM*	2%	-31%
c1ccc(Nc2c3c(nc4ccccc24)CCC3)cc1	i	?	-14%	?	-22%	-15%
CCc1nnc2c(Nc3ccc(N(CC)CC)cc3C)nc3ccccc3n12	.	-20%	3%	-6%	.	-10%
N#Cc1cn(CCOc2ccccc2F)c2ccccc12	i	8%	9%	?	31%	4%
COc1cc(/C=C2\CC(C(C)(C)C)C/C(=C\c3cc(OC)c(OC)c(OC)c3)C2=O)cc(OC)c1OC (centres undefined)	?	5.8µM*	8.2µM*	11µM*	?	-71%
CCOC(=O)Cc1csc(NC(=S)NC(=O)c2ccccc2)n1	i	0%	5%	-19%	-26%	-5%
COc1ccc(OC)c(-n2c(C)ccc2-c2ccc(S(C)(=O)=O)cc2)c1	i	.	21%	-20%	3%	-7%
CN(c1ccccc1)c1ccc(/C=N/NC(=O)CC#N)cc1	i	-11%	2%	-9%	13µM*	-7%
Cc1cccc(C)c1Nc1c(-c2ccsc2)nc2ccccn12	?	18µM*	-22%	?	0%	-30%
O=C(CSc1cn(CCNC(=O)c2ccccc2F)c2ccccc12)Nc1ccc2c(c1)OCCO2	?	3%	-2%	?	-26%	-3%
O=C1OC2(c3ccccc31)c1cc(I)c(O)c(I)c1Oc1c2cc(I)c(O)c1I	35µM*	.	.	.	-7%	.
CCOC(=O)c1ccc(Nc2nc3ccccc3nc2NS(=O)(=O)c2ccc(Cl)cc2)cc1	i	5%	2%	156%	-10%	-41%
O=C(O)c1ccc(/C=N/N2CCN(C3c4ccccc4-c4ccccc43)CC2)cc1	i	?	-7%	?	6%	-5%
COc1cc(OC)c(-c2c3cc(O)c(=O)cc-3oc3cc(O)c(O)cc23)cc1OC	13µM*	?	16µM*	?	-31%	-10%
Cc1ccc(S(=O)(=O)N2CCN(C(=O)c3ccc(-n4cncn4)c([N+](=O)[O-])c3)CC2)c(C)c1	?	.	.	-20%	.	-26%
CCSC1=C(C#N)C(c2ccc(Cl)cc2)C2=C(CCCC2=O)N1 (centres undefined)	i	21µM*	?	?	-20%	-57%
O=C(c1ccc(F)cc1F)C1CCN(c2ccc([N+](=O)[O-])cn2)CC1	i	23µM*	-17%	-30%	?	-33%
Cc1ccc(O)c(NC(=O)c2ccc(Br)c(S(=O)(=O)N3CCCCC3)c2)c1	?	5%	6%	?	?	14µM*
Cc1sc(NC(=O)CCl)c(C(=O)c2ccccc2)c1C	?	8%	.	?	?	13µM*
CCOC(=O)c1c(-c2ccc(C)o2)csc1NC(=O)CSc1nnc(C)s1	i	?	-19%	?	-3%	-11%
Cc1ccc(-c2noc(CCC(=O)NCCN3CCN(Cc4ccccc4)CC3)n2)cc1	i	.	-1%	22%	-24%	1.3µM*
O=C(NCC1CCCCC1)C1(CC2CC(c3cccc(Br)c3)=NO2)CCNCC1 (centres undefined)	.	24%	15%	?	?	16µM*
CCn1c(CNc2ccc(Cl)cc2)nnc1SCc1ccc(Cl)cc1	i	23µM*	?	?	-32%	-27%
